Data reported in PubChem BioAssay (NCI).
This is part of a sample that, as a whole, favours compounds with a hit. Of some 79,000 tested, about 15% had one in any assay. Cut-off read from the data, not from the text of the source: active = growth inhibition above about 70%; inactive = the rest.

Legend:
[1] = NCI Yeast Anticancer Drug Screen. Data for the rad50 strain (AID 155);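 note: 0% = growth of vehicle-only cultures of the same strain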; conditions: S. cerevisiae rad50 strain growth inhibition; at 50.0 µM; active compounds read high
Method in brief: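 Yeast carrying a defined DNA repair defect were exposed to test compounds, and growth was compared with vehicle-treated controls to give percent inhibition.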

[2] = NCI Yeast Anticancer Drug Screen. Data for the mec2-1 strain (AID 157); conditions: S. cerevisiae mec2-1 strain, at 50.0 µM, active compounds read high
Method in brief: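 Using mec2-1 yeast: add compound, measure growth, express inhibition versus vehicle-treated cultures.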

[3] = NCI Yeast Anticancer Drug Screen. Data for the sgs1 mgt1 strain (AID 161);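 note: 0% = growth of cultures given vehicle only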; conditions: S. cerevisiae sgs1 mgt1 strain, at 50.0 µM, active compounds read high
Method in brief: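 Compounds are added to genetically altered yeast, and growth is compared with cultures given vehicle alone to give percent inhibition.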

[4] = NCI Yeast Anticancer Drug Screen. Data for the cln2 rad14 strain (AID 165);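 note: 0% = growth equal to vehicle treated cultures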; conditions: S. cerevisiae cln2 rad14 strain, at 50.0 µM, active compounds read high
Method in brief: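 Yeast strain cln2 rad14, bearing defects in cell cycle control and DNA repair, serves as the test system; values reflect growth inhibition compared with vehicle.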

[5] = NCI Yeast Anticancer Drug Screen. Data for the bub3 strain (AID 167); conditions: S. cerevisiae bub3 mutant strain, at 50.0 µM, active compounds read high
Method in brief: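 Compounds were applied to a genetically altered yeast strain carrying a cell-cycle control defect. Growth inhibition was scored against vehicle-treated controls.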

[6] = NCI Yeast Anticancer Drug Screen. Data for the mlh1 rad18 strain (AID 175); conditions: S. cerevisiae mlh1 rad18 strain growth inhibition; at 50.0 µM; active compounds read high
Method in brief: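 Steps: expose repair-defective yeast to compound; measure growth; express inhibition against vehicle-treated controls.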

Measured: growth inhibition

O=c1[nH]c2cc(Cl)ccc2nc1/C=C(\O)c1ccc2ccccc2c1
inactive: [1] 27.2% | [2] -5.2% | [3] -6.3% | [4] -3.85% | [5] -16.6% | [6] 25.4%

N#CC1C(=O)NC(=O)C(C#N)C1C1C(=O)NC2CCCCC21 (configuration not stated)
inactive: [1] 41.2% | [2] 5% | [3] 17.2% | [4] 23.2% | [5] 11.1% | [6] 32.8%

OCc1sccc1-n1cccc1
inactive: [1] -19.4% | [2] -47.5% | [3] -16.6% | [4] 5.75% | [5] -48.5% | [6] -28.6%

Cc1ccsc1C(=O)C(CC(=O)c1cccs1)c1ccsc1 (configuration not stated)
inactive: [1] -5.45% | [2] -8.45% | [3] -0.9% | [4] 17.3% | [5] 25.4% | [6] 16.4%

Cc1csc(=S)n1C
inactive: [1] -15.2% | [2] -3.2% | [3] -17.6% | [4] -5.8% | [5] -12% | [6] 0.4%

CCC/C=N/NC(=O)c1ccc(OC)cc1
inactive: [1] -2.45% | [2] -15.8% | [3] -6.85% | [4] -46.9% | [5] 5.85% | [6] -4.7%

COC(=O)C1(C2CCCCCCC2=O)NC(=S)NC(=O)C1C#N (configuration not stated)
inactive: [1] 4.35% | [2] -18.8% | [3] -28.1% | [4] 11.2% | [5] -24.9% | [6] -4.05%

CC1(C)C=C(C(Cl)c2ccccc2)C(=O)c2ccccc21 (configuration not stated)
inactive: [1] -1% | [2] 6.6% | [3] 0% | [4] -4.6% | [5] -3.7% | [6] -7.15%

CCCCOC(=O)c1ccc(O)cc1.[Zn+2]
inactive: [1] -31.1% | [2] -11.6% | [3] -16.6% | [4] -41.9% | [5] -22.4% | [6] -35.4%

CCOC(=O)NNC(N)=O
inactive: [1] -2.8% | [2] -19.2% | [3] -18% | [4] -22.1% | [5] 1.8% | [6] -10.5%

N#CC(N)c1ccc(OCCCCCCCCCCOc2ccc(C(N)C#N)cc2)cc1 (configuration not stated)
inactive: [1] 1.5% | [2] 2.65% | [3] -27.2% | [4] -7.8% | [5] -17.4% | [6] -20.8%

CN(C)Cc1ccccc1COC(=O)/C=C/c1ccccc1
inactive: [1] 11.3% | [2] 7.5% | [3] 8.8% | [4] 10.1% | [5] 7.4% | [6] 8.95%

CC(C)CSC(C)C
inactive: [1] -3.6% | [2] -43.4% | [3] -27.6% | [4] -5.25% | [5] -6.9% | [6] -11.1%

O=c1ccc2ccc(-c3cnc(O)[nH]c3=O)oc-2c1
inactive: [1] 25.6% | [2] 2.05% | [3] 5.35% | [4] 1.4% | [5] 2.25% | [6] 10.3%

C=Cc1nnnn1C
inactive: [1] 7.45% | [2] 16.2% | [3] -5.85% | [4] 10.3% | [5] 10.4% | [6] 10.8%

CC(=O)Nc1cc2cc(NS(=O)(=O)c3ccc(Cl)c(Cl)c3)ccc2oc1=O
inactive: [1] 8.35% | [2] -1.55% | [3] 0.35% | [4] 19.9% | [5] -4% | [6] 10.4%

COc1ccccc1C1OC2=C(Nc3ccc([N+](=O)[O-])cc3N2)C1=O (configuration not stated)
inactive: [1] 12.2% | [2] 10.4% | [3] 27.9% | [4] 16.6% | [5] 16.9% | [6] 28.1%

CCC(c1ccc(OCC(=O)N2CC2)cc1)C(CC)c1ccc(OCC(=O)N2CC2)cc1 (configuration not stated)
inactive: [1] 11.8% | [2] 10.3% | [3] 13.5% | [4] 17.8% | [5] -0.35% | [6] 1.75%

COc1ccc2nc(C)c3c(c2c1)C(=O)N(CCCN1CCN(CCCN2C(=O)c4c(C)nc5ccc(OC)cc5c4C2=O)CC1)C3=O
inactive: [1] 0.6% | [2] 9.4% | [3] -7.5% | [4] -25.4% | [5] 2.15% | [6] 36.5%

CC[N+]1(C)CCC(CN2c3ccccc3Sc3ccccc32)C1 (configuration not stated)
inactive: [1] 31.4% | [2] 22.6% | [3] 38.5% | [4] -2.65% | [5] 6% | [6] 43.3%

COc1ccc(NC(=O)CC(=O)N2N=C(N(CCC#N)c3ccccc3Cl)CC2c2ccccc2)cc1 (configuration not stated)
inactive: [1] -13.4% | [2] -23.6% | [3] -1% | [4] 10.7% | [5] -4.55% | [6] -28.9%

C=CCOCn1ccc(NC(=O)c2ccccc2)nc1=O
inactive: [1] -58% | [2] -57.1% | [3] -37% | [4] -3.15% | [5] -8.4% | [6] -22.3%

O=C1CCC2CCc3cccc1c32 (configuration not stated)
inactive: [1] 0.15% | [2] -7.75% | [3] -12.3% | [4] -19.4% | [5] -18.6% | [6] 3.05%

COCCCNC(=S)N/N=C/c1ccccc1O
inactive: [1] -2.4% | [2] -31.1% | [3] 16.6% | [4] 12.2% | [5] 11.2% | [6] 4%

O=c1nc(-c2ccccc2)scc1-c1ccccc1
inactive: [1] -1% | [2] -10.6% | [3] 3.4% | [4] 19.1% | [5] 10% | [6] -10.1%

COc1ccc(/C=C/C(=O)C(C)(CN(C)C)CN(C)C)cc1
inactive: [1] 0.95% | [2] -13.8% | [3] 4.95% | [4] 6.85% | [5] -11.2% | [6] 11.8%

Cc1ccc2c(c1)c(C)c(C)c(=O)n2C
inactive: [1] 21.2% | [2] -8.7% | [3] -1.5% | [4] 13.2% | [5] 1.9% | [6] 10.1%

Nc1cnc(Nc2cccc3ccccc23)o1
inactive: [1] -26.3% | [2] -35.3% | [3] -14.1% | [4] 0.35% | [5] 8.85% | [6] -15.7%

O=C1NC(=O)C(c2ccco2)N1 (configuration not stated)
inactive: [1] 3.7% | [2] -1.55% | [3] -12.2% | [4] 4.8% | [5] -16.7% | [6] 8.2%

Cc1ccc([N+](=O)[O-])c2c(NCCNC(=O)Cn3ccnc3[N+](=O)[O-])ccnc12
inactive: [1] 15.8% | [2] 4.3% | [3] 8.25% | [4] -0.7% | [5] 16.4% | [6] 12.3%

COC1=CC(=O)C(CC=C(C)C)=CC1=O
inactive: [1] 5.65% | [2] -9.9% | [3] -1.2% | [4] -62.4% | [5] -8.9% | [6] -3.2%

Nc1ccc(OCC(O)CN2CCN(c3ccccc3)CC2)cc1 (configuration not stated)
inactive: [1] 7.45% | [2] 4.15% | [3] 6.65% | [4] -3.85% | [5] 10.6% | [6] 4.1%

COC(=O)c1cc(CN(C)C)c(O)c(CN(C)C)c1
inactive: [1] -20.3% | [2] -10.8% | [3] -34% | [4] -3.7% | [5] 2% | [6] -29%

C=CCOC(=O)Nc1ccc(S(=O)(=O)CC)cc1
inactive: [1] -0.95% | [2] 5.95% | [3] -4.55% | [4] -21.6% | [5] 22.8% | [6] -1.65%

O=C(O)C(=O)C(=O)O
inactive: [1] -23% | [2] -41.8% | [3] -9.65% | [4] -10.1% | [5] -1.45% | [6] -5.45%

COC(=O)C(CC(=O)[C@H]1CC[C@H]2[C@@H]3CC=C4C[C@@H](OC(C)=O)CC[C@]4(C)[C@H]3CC[C@]12C)OC (some centres not stated)
inactive: [1] 11.8% | [2] 8.6% | [3] 15.2% | [4] 2.45% | [5] -22.4% | [6] 9%

COc1ccc(C2C3=CONC3CC3CCCCC32)cc1 (configuration not stated)
inactive: [1] 4.5% | [2] -34.5% | [3] -0.4% | [4] 8.25% | [5] 6.25% | [6] 6.5%

CC1=C(c2ccco2)C(c2ccco2)OC1=O (configuration not stated)
inactive: [1] 8.45% | [2] 27.2% | [3] 15.9% | [4] -16.6% | [5] 18.3% | [6] -7.3%

O=C(O)c1ccccc1Nc1ccccc1
inactive: [1] 5.75% | [2] -22.1% | [3] 3.8% | [4] -22.4% | [5] -0.75% | [6] -10%

CCC(=O)c1c(O)c2ccccc2oc1=O
inactive: [1] -21.1% | [2] 9.45% | [3] -5.2% | [4] -4.1% | [5] 11.8% | [6] 8.1%

CC(=O)Oc1ccc2ccccc2c1CN(C(C)=O)c1ccc(C)cc1
inactive: [1] -7.45% | [2] -22.7% | [3] -10.1% | [4] -19.4% | [5] 1.7% | [6] -28.4%

CCOC(=O)/C(C#N)=C/NCC1CC1
inactive: [1] -21.8% | [2] -33.5% | [3] 1.6% | [4] 10.6% | [5] -33.2% | [6] -22.6%
